Composite z-score and z-score data for 15 molecules are collected here from PubChem BioAssay.

For experiment [1], the system named is Wnt5a (protein binding on small-molecule microarray). Put plainly: Wnt5a binders on small-molecule microarray, primary screen, biophysical, 635/667 nm fluorescence (AID 1142).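 Note: fluorescence read at 667 nm with signal to noise per printed feature.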 To be noted: 635 nm fluorescence, higher = more signal.
The nature of experiment [2]: cell viability in Huh7 cells, primary screen, cytotoxicity control for HCV replication inhibitor project, CellTiter-Glo luminescence, basal, 48 h (AID 1143).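 Note: Huh7 hepatoma cells carrying a hepatitis C replication reporter with no stimulus; test concentration not given here.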 To be noted: Huh7 HCV replicon, higher = more signal, called active from +8 up or from −8 down. Background: ATP-based viability assays read luminescence as a measure of living cells.
Experiment [3] can be described thus: P. aeruginosa biofilm formation inhibitors, primary screen, PAO1 strain, BacTiter-Glo luminescence, LB-PBS (AID 1144). To be noted: 12 h, higher = more signal.
A short description of experiment [4]: CREB reporter modulators without forskolin, primary screen, cell-based, PC12, CRE-LacZ reporter, unstimulated (AID 1145). Particulars: no forskolin, luminescence, 4.5 h, higher = more signal, called active from +8 up or from −8 down.
Experiment [5] is described as follows: CREB reporter modulators under forskolin, primary screen, cell-based, PC12, CRE-LacZ reporter, forskolin-stimulated (AID 1146).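 Note: PC12 cells with 6xCRE LacZ reporter stimulated by forskolin 10 µM; beta-galactosidase reporter signal reflecting CREB driven transcription.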 To be noted: luminescence, 4.5 h, higher = more signal, called active from +8 up or from −8 down.
Experiment [6] addresses Streptavidin (Streptomyces avidinii) (UniProt P22629). The experiment is described as follows: streptavidin binders on small-molecule microarray, primary screen, artefact control for SMM compound annotation, biophysical, 635/667 nm fluorescence (AID 1147).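 Note: signal reflects streptavidin binding to arrayed compounds as a control protein.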 To be noted: streptavidin binding, higher = more signal.
Experiment [7] is described as follows: small-molecule binders of probe aInhba, primary screen, biochemical, small-molecule microarray, 635/667 nm fluorescence (AID 1148).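 Note: score merges 667nm spot fluorescence with signal-to-noise for antibody binding to printed compounds.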 To be noted: higher = more signal.
Experiment [8] deals with Torsin-1A (Homo sapiens) (UniProt O14656). Put plainly: torsin A binders from cell lysate, primary screen, small-molecule microarray, wild-type, 635/667 nm (AID 1149). To be noted: COS7 hTOR1A-WT lysate, 635 nm fluorescence, higher = more signal.
The target is the same in experiment [9]. The experiment is described as follows: small-molecule binders of mutant TOR1A in lysate, primary screen, cell lysate, small-molecule microarray, COS7 lysate, 635/667 nm fluorescence (AID 1150).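 Note: score pools 667 nm emission and signal to noise measuring lysate protein binding.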 Particulars: COS7 hTOR1A mutant lysate, 635 nm fluorescence, higher = more signal.
Experiment [10] deals with Sonic hedgehog protein (Shh). The experiment is described as follows: small-molecule binders of Shh protein, primary screen, biochemical, small-molecule microarray, 635/667 nm fluorescence (AID 1151).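 Note: Shh protein binding to compounds spotted on small-molecule microarray slides; score combines spot fluorescence intensity with signal-to-noise across triplicate slides.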 Particulars: small-molecule microarray binding, 635 nm fluorescence; higher = more signal.

Activity calls are given as the source filed them. Unless noted, the rule behind the calls is not given here.

Chain of Streptavidin (Streptomyces avidinii) (P22629 whole entry, looked up): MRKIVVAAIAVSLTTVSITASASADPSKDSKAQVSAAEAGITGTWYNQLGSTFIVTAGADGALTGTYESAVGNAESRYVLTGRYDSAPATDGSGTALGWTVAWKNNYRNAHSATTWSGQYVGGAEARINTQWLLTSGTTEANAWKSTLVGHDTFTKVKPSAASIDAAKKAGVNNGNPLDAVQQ
Chain of Torsin-1A (Homo sapiens) (O14656 whole entry, looked up): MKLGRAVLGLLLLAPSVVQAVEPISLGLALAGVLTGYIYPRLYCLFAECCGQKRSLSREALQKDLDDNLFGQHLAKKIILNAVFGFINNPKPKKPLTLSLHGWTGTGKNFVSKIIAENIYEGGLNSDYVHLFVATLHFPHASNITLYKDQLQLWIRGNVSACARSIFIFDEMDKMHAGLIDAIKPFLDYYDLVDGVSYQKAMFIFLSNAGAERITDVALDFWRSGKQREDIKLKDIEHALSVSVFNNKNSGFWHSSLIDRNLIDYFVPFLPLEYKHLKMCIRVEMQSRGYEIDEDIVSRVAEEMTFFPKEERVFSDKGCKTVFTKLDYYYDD

Consider `COC(=O)[C@@]1(Cc2ccccc2)[C@H]2c3cc(C(=O)N(C)C)n(Cc4cc(C)n(C)n4)c3C[C@H]2CN1C(=O)c1ccccc1`, for which the composite z-score in experiment [1] was found to be 0.0704; in [6] it was 1.63; in experiment [7], 0.606; in the experiment with Torsin-1A (Homo sapiens) [8] it was 1.31; with Torsin-1A (Homo sapiens) [9] it was 1.99; in experiment [10], 0.278. Moreover, the z-score was -1.31 (inactive) in experiment [2], 0.381 (inactive) in [3], 2.3 (inactive) in experiment [4] and 1.92 (inactive) in [5].
`CCOC(=O)C1=C[C@@H](C(C)C)N(S(=O)(=O)c2ccc(C)cc2)[C@H]1c1ccc(C(C)C)cc1`: the composite z-score in [1] is 0.336; in [6], 1.58; in experiment [7], -0.121; in the experiment with Torsin-1A (Homo sapiens) [8] it was 1.05; in the experiment with Torsin-1A (Homo sapiens) [9], 0.644; in experiment [10], 0.31. For the same molecule, the z-score in experiment [2] was -3.48 (inactive); in [3], -0.228 (inactive); in experiment [4], -0.676 (inactive); in experiment [5], 0.359 (inactive).
For the molecule `COCCOC(=O)N1C(=O)[C@@]2(c3ccccc31)[C@H](c1ccc(O)cc1)N1[C@H](c3ccccc3)[C@H](c3ccccc3)OC(=O)[C@H]1[C@@H]2C(=O)N1CCc2cc(OC)c(OC)cc2C1`, the composite z-score was 0.633 in experiment [1]; -0.162 in [6]; 0.223 in experiment [7]; 0.419 with Torsin-1A (Homo sapiens) [8]; 0.697 with Torsin-1A (Homo sapiens) [9]; 2.1 in [10]. In addition, the z-score was -3.64 (inactive) in experiment [2], -1.29 (inactive) in experiment [3], 0.0776 (inactive) in [4] and -0.654 (inactive) in [5].
In the case of `CC(C)C(O)C1C=CC2C(=O)N(c3ccccc3)C(=O)C2N1Nc1ccc(C#N)cc1` (stereo not given), the composite z-score in experiment [1] is 0.612; in experiment [6], 0.761; in experiment [7], 0.388; with Torsin-1A (Homo sapiens) [8], -0.0618; with Torsin-1A (Homo sapiens) [9], 0.719; in [10], 0.0011. Further, the z-score in experiment [2] is 0.388 (inactive); in experiment [3] it was -0.783 (inactive); in experiment [4] it was 0.629 (inactive); in experiment [5] it was 0.813 (inactive).
For `O=c1cccc(C=Cc2ccccc2)o1`, the composite z-score in [1] was -0.276; in [6], -0.532; in experiment [7], 0.144; with Torsin-1A (Homo sapiens) [8], -0.994; in the experiment with Torsin-1A (Homo sapiens) [9], -0.711; in [10], -0.604. For the same molecule, the z-score in [2] is -0.273 (inactive); in experiment [3], -0.544 (inactive); in experiment [4], -0.676 (inactive); in experiment [5], 0.801 (inactive).
In the case of `CN1C(=O)C2C(C1=O)C1C=C(CCCO)C2C(c2cccs2)N1C` (stereo not given), the composite z-score in experiment [1] was 0.0691; in [6] it was -0.96; in experiment [7] it was 0.141; in the experiment with Torsin-1A (Homo sapiens) [8], -0.381; with Torsin-1A (Homo sapiens) [9] it was -0.332; in experiment [10] it was -0.11. Moreover, the z-score is -0.273 (inactive) in [2], 0.0748 (inactive) in experiment [3], 0.236 (inactive) in [4] and 0.289 (inactive) in experiment [5].
On to `COc1ccc(CCNC(=O)[C@@]2(Sc3ccc(C)cc3)CC(=O)N(Cc3ccccc3Cl)[C@@H]2c2ccc(CO)cc2I)cc1`, for which the composite z-score in [1] is -0.234; in experiment [6] it was -0.539; in [7] it was 0.12; in the experiment with Torsin-1A (Homo sapiens) [8], -0.794; in the experiment with Torsin-1A (Homo sapiens) [9], -0.491; in [10], 0.153. The z-score in experiment [2] was -2.2 (inactive); in experiment [3], 0.0319 (inactive); in experiment [4], 0.569 (inactive); in experiment [5], 1.12 (inactive).
In the case of `COc1cc2c(cc1OC)CN(C(=O)[C@@H]1[C@H]3C(=O)O[C@H](c4ccccc4)[C@H](c4ccccc4)N3[C@H](c3ccccc3OCCO)[C@@]13C(=O)Nc1ccc(C#CCNC(N)=O)cc13)CC2`, the composite z-score in experiment [1] came to 0.38; in [6], 0.684; in experiment [7] it was 0.32; in the experiment with Torsin-1A (Homo sapiens) [8], 0.593; in the experiment with Torsin-1A (Homo sapiens) [9], 0.812; in experiment [10], 1.38. Moreover, the z-score in experiment [2] is -2 (inactive); in experiment [3] it was -0.105 (inactive); in experiment [4] it was -0.168 (inactive); in experiment [5], -0.0826 (inactive).
On to `CC(C)C(=C=CC[C@H](O)c1cccc(OCCO)c1)C[C@H](O)COCc1ccccc1`, for which the composite z-score in experiment [1] was determined as 0.148; in experiment [6] it was 1.24; in experiment [7] it was 0.167; with Torsin-1A (Homo sapiens) [8], 1.03; with Torsin-1A (Homo sapiens) [9] it was 0.33; in experiment [10] it was 2.09. Further, the z-score in experiment [2] is -0.33 (inactive); in experiment [3] it was -0.457 (inactive); in experiment [4], 1.82 (inactive); in experiment [5], 0.526 (inactive).
For `COc1ccc(C(O)C2C=CC3C(=O)NC(=O)C3N2Nc2ccccn2)cc1OCc1ccccc1` (stereo not given), the composite z-score in experiment [1] was -0.125; in [6] it was 0.428; in experiment [7], -0.0256; with Torsin-1A (Homo sapiens) [8] it was -0.209; with Torsin-1A (Homo sapiens) [9] it was 0.435; in experiment [10] it was 0.0157. Moreover, the z-score was 0.716 (inactive) in experiment [2], -0.484 (inactive) in [3], 0.629 (inactive) in [4] and 0.124 (inactive) in experiment [5].
As for `CCOC(=O)C[C@H]1[C@H](OC(=O)c2ccc(C(=O)c3ccccc3)cc2)[C@@H](NC(=O)C2CCCCC2)c2cc(OCCCO)ccc2N1C(=O)c1ccccc1`, the composite z-score was 0.177 in [1]; 0.767 in experiment [6]; 0.58 in [7]; 0.342 with Torsin-1A (Homo sapiens) [8]; 0.358 in the experiment with Torsin-1A (Homo sapiens) [9]; 1.31 in [10]. Besides, the z-score in experiment [2] is -0.361 (inactive); in experiment [3] it was 0.441 (inactive); in experiment [4], 2.06 (inactive); in experiment [5] it was -0.0298 (inactive).
Take `N#Cc1ccc(NN2C(C(O)C3CCCCC3)C=CC3C(=O)N(c4ccccc4)C(=O)C32)cc1` (stereo not given): the composite z-score in experiment [1] is 0.4; in experiment [6], 1.75; in experiment [7], 0.134; with Torsin-1A (Homo sapiens) [8], 0.439; in the experiment with Torsin-1A (Homo sapiens) [9] it was 0.361; in experiment [10], -0.81. For the same molecule, the z-score in experiment [2] is 0.124 (inactive); in experiment [3] it was -0.984 (inactive); in experiment [4], 0.808 (inactive); in experiment [5] it was 1.47 (inactive).
Turning to `CC(C)OC(=O)CC(=O)CC(O)c1ccc(C#N)cc1` (stereo not given), the composite z-score in experiment [1] was -0.0818; in [6], -0.425; in [7] it was 0.0816; with Torsin-1A (Homo sapiens) [8], 2.11; with Torsin-1A (Homo sapiens) [9] it was 2; in experiment [10] it was -0.305. The z-score in experiment [2] was -1.68 (inactive); in experiment [3], -0.577 (inactive); in experiment [4], -0.583 (inactive); in [5], -1.27 (inactive).
Turning to `[N-]=[N+]=NCc1ccccc1[C@@H]1OC(c2ccc(OCCCO)cc2)=N[C@]1(Cc1ccccc1N=[N+]=[N-])C(=O)NCc1ccccc1`, the composite z-score in experiment [1] was 0.378; in experiment [6], 0.942; in experiment [7], -0.0006; with Torsin-1A (Homo sapiens) [8] it was 0.819; with Torsin-1A (Homo sapiens) [9] it was 0.191; in experiment [10] it was 1.51. Besides, the z-score in experiment [2] is -3 (inactive); in experiment [3] it was -0.433 (inactive); in experiment [4], -0.193 (inactive); in [5], -1.02 (inactive).
On to `Cc1c(NC(=O)CC#N)c(=O)n(-c2ccccc2)n1C`, for which the composite z-score was 0.0101 in experiment [1]; -0.347 in experiment [6]; -0.179 in experiment [7]; 0.362 with Torsin-1A (Homo sapiens) [8]; -0.0384 with Torsin-1A (Homo sapiens) [9]; 0.642 in [10]. Further, the z-score is -2.39 (inactive) in experiment [2], -0.739 (inactive) in [3], -0.671 (inactive) in experiment [4] and -0.832 (inactive) in experiment [5].
